Results reported in PubChem BioAssay.
Active and inactive are the calls of the source.

What follows are compounds tested against NADPH oxidase 4 (Homo sapiens) (UniProt Q9NPH5) (assay: NOX4-dependent H2O2 signal modulators, primary screen, NOX inhibitor project, cell-based, HEK293-NOX4, tetracycline-induced, Amplex Red fluorescence (AID 1160)). Conditions: 45 min, higher = more signal, called active from +8 up or from −8 down.
Sequence of NADPH oxidase 4 (Homo sapiens) (Q9NPH5 whole entry, looked up): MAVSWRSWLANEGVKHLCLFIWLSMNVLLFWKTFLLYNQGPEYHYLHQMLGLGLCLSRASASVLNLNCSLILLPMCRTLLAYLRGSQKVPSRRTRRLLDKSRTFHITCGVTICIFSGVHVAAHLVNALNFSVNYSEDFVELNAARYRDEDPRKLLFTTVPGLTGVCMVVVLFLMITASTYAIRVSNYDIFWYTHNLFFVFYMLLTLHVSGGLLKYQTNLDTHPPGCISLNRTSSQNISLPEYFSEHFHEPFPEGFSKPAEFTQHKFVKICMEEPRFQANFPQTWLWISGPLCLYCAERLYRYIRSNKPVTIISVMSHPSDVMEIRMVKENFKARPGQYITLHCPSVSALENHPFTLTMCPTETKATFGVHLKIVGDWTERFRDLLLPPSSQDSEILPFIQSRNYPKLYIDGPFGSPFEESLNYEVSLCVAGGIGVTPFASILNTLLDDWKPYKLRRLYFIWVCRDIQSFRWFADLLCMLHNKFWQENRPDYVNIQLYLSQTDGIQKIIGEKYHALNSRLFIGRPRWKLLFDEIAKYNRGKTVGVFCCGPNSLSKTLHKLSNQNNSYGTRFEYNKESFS

z-score, inactive:
CC1CC/C=C\[C@H]2OC34C=CCN(Cc5ccccc5)C(=O)[C@H]3N(CCCCCO)C(=O)[C@@H]4C2C(=O)O1 (some centres undefined) -0.14, COCCOC(=O)N1C(=O)[C@@]2(c3cc(C#CCNC(N)=O)ccc31)[C@H](C(=O)N1CCc3cc(OC)c(OC)cc3C1)[C@H]1C(=O)O[C@H](c3ccccc3)[C@H](c3ccccc3)N1[C@@H]2c1ccc(OCCO)cc1 0.869, O=C1OCCC/C=C\[C@H]2OC34C=CCN(Cn5nnc6ccccc65)C(=O)[C@H]3N(CCCCCO)C(=O)[C@@H]4C12 (some centres undefined) -0.167, O=C(O)[C@@]1(Cc2ccccc2)N=C(c2ccc(OCCCO)cc2)O[C@H]1c1ccccc1 0.864, Cc1ccc(S[C@]2(C(=O)NC3CC3)CC(=O)N(C3CCCCC3)[C@@H]2c2ccc(CO)cc2I)cc1 -0.194, O=C/C=C/c1ccc2c(c1)OCO2 -0.502, CC(C)(C)OC(=O)CC[C@@]1(C(=O)O)N=C(c2ccc(OCCCO)cc2)O[C@@H]1c1ccccc1N=[N+]=[N-] 1.69, COCCOC(=O)N1C(=O)[C@@]2(c3cc(C#CCC(C(=O)OC)C(=O)OC)ccc31)[C@H](C(=O)N1CCN(c3ncccn3)CC1)[C@H]1C(=O)O[C@H](c3ccccc3)[C@H](c3ccccc3)N1[C@@H]2c1ccc(OCCO)cc1 1.43, COCCOC(=O)N1C(=O)[C@@]2(c3cc(C#CCC(C(=O)OC)C(=O)OC)ccc31)[C@H](c1ccc(O)cc1)N1[C@H](c3ccccc3)[C@H](c3ccccc3)OC(=O)[C@H]1[C@@H]2C(N)=O 0.525
